Screening results (PubChem BioAssay)
FEN1 inh-1 = qHTS Assay for the Inhibitors of Human Flap endonuclease 1 (FEN1). P39748. Recombinant FEN1 flap cleavage, fluorescence, 15 min. Potency, µM (top dose mostly 114 µM), inactives show at the top dose activity change, negative = inhibition, usual class: inhibitors. hit rate 0.35% among 390,000; further: potency means the concentration at half of the fitted maximal effect; on the % scale 0 is the no-effect control and ±100 the full control effect; nearly all actives have a fitted effect of over 65% in size
Target sequence (P39748 whole entry, looked up): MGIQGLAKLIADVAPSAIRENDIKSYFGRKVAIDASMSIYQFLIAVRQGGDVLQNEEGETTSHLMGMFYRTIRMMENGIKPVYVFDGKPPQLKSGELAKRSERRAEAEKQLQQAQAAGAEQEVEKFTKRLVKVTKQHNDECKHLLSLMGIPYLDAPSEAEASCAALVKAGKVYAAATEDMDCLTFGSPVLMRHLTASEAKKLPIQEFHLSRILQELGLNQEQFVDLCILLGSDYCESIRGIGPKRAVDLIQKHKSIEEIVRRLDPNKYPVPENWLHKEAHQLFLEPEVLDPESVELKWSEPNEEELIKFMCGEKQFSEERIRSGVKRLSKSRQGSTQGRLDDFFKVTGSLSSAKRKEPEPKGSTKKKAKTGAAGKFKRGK
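Read-out was taken twice, immediately and after 15 min, following addition of 50 nM substrate to 10 nM FEN1 that had sat with test compound for 15 min at room temperature. Curves came from a four-parameter Hill model.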
Pol iota inh = qHTS for Inhibitors of Polymerase Iota | hit rate 1% among 390,000 | Potency, µM (doses to about 115 µM), without a hit: at the highest dose activity, negative = inhibition, most hits filed as inhibitors | Pol iota fluorescent replication assay, 10 min | AID 588590, 2011 | DNA polymerase iota (Homo sapiens), Q9UNA4; further: potency means the concentration at half of the fitted maximal effect
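Fluorescent replication assay read twice, at 0 min and 10 min after adding 50 nM (final) substrate. Enzyme (10 nM) and compounds were first incubated 15 min at room temperature; enzyme-free buffer wells were negative controls.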
Pol eta inh-1 = qHTS for Inhibitors of Polymerase Eta; recombinant Pol eta, fluorescent DNA replication assay; DNA polymerase eta (Homo sapiens), Q9Y253; hit rate 1.2% among 390,000; Potency, µM (highest dose often 114 µM), for the others: at the highest dose activity change, negative = inhibition, actives largely listed as inhibitors; further: potency means the concentration at half of the fitted maximal effect; on the % scale 0 is the no-effect control and ±100 the full control effect
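Pol eta (10 nM) was preincubated with compounds for 15 min at room temperature, after which fluorescent replication substrate (50 nM final) was added to start the reaction. Fluorescence was read kinetically at 0 and 10 min.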
Pol kappa inh = qHTS for Inhibitors of Polymerase Kappa; purified Pol kappa, fluorescent DNA synthesis assay, 10 min; AID 588579, 2011; DNA polymerase kappa (Homo sapiens), Q9UBT6; Potency, µM (series often up to 107 µM), without a hit: at the highest dose activity, negative = inhibition, usual class: inhibitors; hit rate 0.53% among 400,000; further: potency means the concentration at half of the fitted maximal effect; on the % scale 0 is the no-effect control and ±100 the full control effect
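Pol kappa 10 nM + cpd, 15 min RT; start w/ substrate 50 nM final; fluorescence kinetic read, 0 and 10 min. Neg ctrl: buffer, no enzyme.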
PI5P4K alpha inh = qHTS for Inhibitors of phosphatidylinositol 5-phosphate 4-kinase (PI5P4K) | max response, % | hit rate 1.2% among 330,000 | Phosphatidylinositol 5-phosphate 4-kinase type-2 alpha (Homo sapiens), P48426 | PI5P4Kalpha enzyme, ADP-Glo luminescence, 60 min; stronger effect = lower value | AID 652105, 2013; active means max response of -50% or lower; inconclusive means between -30% and -50%; inactive means -30% or higher; further: value at the top dose of about 77 µM; on the % scale 0 is the no-effect control and ±100 the full control effect
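Compounds were pin-transferred onto PI5P4Kalpha and substrate in HEPES pH 7.4 buffer with EGTA, CHAPS and 5% DMSO. ATP (5 microM final) started the reaction, which ran 60 minutes at room temperature before ADP-Glo detection.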
Pol beta inh = qHTS Assay for Inhibitors of DNA Polymerase Beta; Pol beta primer extension/strand displacement, fluorescence kinetic; P06746; AID 485314, 2010; Potency, µM (titrated, usually from 114 µM), inactives show at the top dose activity change, negative = inhibition, hits mostly inhibitors; hit rate 1.3% among 340,000; further: potency means the concentration at half of the fitted maximal effect; on the % scale 0 is the no-effect control and ±100 the full control effect
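Preincubation: enzyme (10 nM) with compound, 15 min, RT. Reaction: substrate added to 50 nM final. Reads: 0 and 10 min. Analysis: normalized, Hill fit.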
GALK confirm = Confirmation Assay for Inhibitors of Human Galactokinase (GALK). hit rate 70% among 150. Potency, µM (doses to about 115 µM), inactives show top-dose activity, negative = inhibition, actives largely listed as inhibitors. shares compounds with Pol eta inh-1. purified GALK, Kinase-Glo ATP depletion luminescence
Redox cycling = Confirmatory Assay for Inhibitors of Human Galactokinase (GALK): Phenol-HRP redox assay counterscreen; shares compounds with Pol eta inh-1; Phenol red-HRP H2O2 redox cycling, absorbance 600 nm; Potency, µM (series often up to 115 µM), without a hit: at the highest dose activity change, negative = H2O2 signal, actives largely listed as inhibitors; hit rate 40% among 150
HEK293 viability = Secondary Assay for Inhibitors of Human Galactokinase (GALK): HEK-293 Cell Viability Assay. shares compounds with Pol eta inh-1. HEK-293 viability, ATP luminescence (CellTiter-Glo), 24/48 h. Potency, µM (doses to about 46.1 µM), for inactives: at the top dose activity change, negative = cytotoxicity, actives largely listed as inhibitors. hit rate 10% among 170; further: potency means the concentration at half of the fitted maximal effect; on the % scale 0 is the no-effect control and ±100 the full control effect
Pol eta inh-2 = qHTS for Inhibitors of Polymerase Eta: Confirmatory Assay for Cherry-picked Compounds; shares compounds with Pol eta inh-1; Pol eta primer extension, TAMRA/BHQ fluorescence, 10 min; Potency, µM, usual class: inhibitors; hit rate 64% among 2,600; further: potency means the concentration at half of the fitted maximal effect
FEN1 inh-2 = qHTS Assay for the Inhibitors of FEN1: Confirmatory Assay for Cherry-picked Compounds; hit rate 79% among 880; Potency, µM, usual class: inhibitors; AID 720498, 2013; FEN1 flap cleavage, TAMRA/BHQ2 fluorogenic DNA substrate; shares compounds with FEN1 inh-1; further: potency means the concentration at half of the fitted maximal effect; nearly all actives have a fitted effect of over 60% in size
Numbers without * were called inactive; ? = inconclusive; · = no result given; ! = repeats disagree; [ ] = another dose, or the depositor's remark. This is a sample that favours compounds with a hit; in the whole collection about 2.8% have one here. Unless noted, the call rests on the fitted dose curve; in most records, active means well fitted curve in the direction sought with a large enough effect; inconclusive means small, poorly fitted or top-dose-only effect, or another doubt; inactive means no such curve, though single readings can be large; an effect the other way counts as inactive or inconclusive.

SMILES	FEN1 inh-1	Pol iota inh	Pol eta inh-1	Pol kappa inh	PI5P4K alpha inh	Pol beta inh	Pol eta inh-2	others
O=C(O)CO	·	·	·	20%[60.1 µM]	·	·	·
O=C1c2ccccc2C(=O)C1C(=O)C(c1ccccc1)c1ccccc1	·	·	·	-4%[19.4 µM]	·	·	·
C=CCN1C(=O)/C(=C/c2ccc3c(c2)CCCN3CCC)C(=O)NC1=S	-10%	?	71µM*	?	?	?	67*
Oc1ccc(Cl)cc1Sc1cc(Cl)ccc1O	-25%	?	-3%	-22%	26	·	·
Cc1cc([N+](=O)[O-])c(Cl)cc1NC(=O)C(C)C	-4%	5%	-14%	-11%	-7	9%	·
CCn1nc(-c2ccccc2)nc2c(=O)n(C)c(=O)nc1-2	-12%	-103%	0.79µM*	-8%	-8	?	·	GALK confirm=0.6µM*;Redox cycling=0.67µM*;HEK293 viability=?
O=C(O)CC1OCC=C2CN3CCC45C6=CC(=O)C(=O)C([N+](=O)[O-])=C6NC4C1C2CC35 (centres undefined)	-67%	1.8µM*!	5µM*	40µM*	1	?	·	GALK confirm=11µM*;Redox cycling=5.3µM*;HEK293 viability=-1%
Cc1ccc(CNC(=O)C(=O)NCC(c2cccnc2)N2CCN(c3ccc(F)cc3)CC2)cc1 (centres undefined)	5%	29%	-17%	-4%	·	?	·
ClCCN(CCCl)/C(=C\c1ccccc1)c1ccnc2ccccc12	-24%	17%	·	5%	·	·	·
O=C1NC(=O)N(Cc2ccccc2)C(=O)/C1=C\C=C\c1ccco1	?	16µM*	18µM*	35µM*	-62*	20µM*	76*	FEN1 inh-2=?
Cc1ccccc1N1C(=O)NC(=O)/C(=C\c2cnn(-c3ccccc3)c2)C1=O	-13%	-6%	22µM*	-5%	-72*	16µM*	?
O=C(O)CCC(=O)NCCC1=c2ccccc2=N/C1=C\c1c(O)n(Cc2ccc(F)cc2)c(=S)[nH]c1=O	-10%	?	50µM*	?	-85*	-8%	?
CCn1ncc(-c2ccnc3cc(C(=O)O)nn23)c1C	-6%	35µM*	25µM*	-20%	?	?	?
Cc1cccc(N2C(=O)NC(=O)/C(=C\c3cccn3-c3ccc(Cl)cc3)C2=O)c1	17%	22µM*	11µM*	79µM*	-52*	22µM*	60*
C[C@]12CCC3C(CC[C@H]4C[C@@H](O)CC[C@]34C)C1CC[C@@H]2OC(=O)[C@H](N)CCCCN (some centres undefined)	?	16%	-4%	0%	1	·	·	FEN1 inh-2=43*
N#CC(C#N)=Cc1ccc(C=C(C#N)C#N)cc1	5%	?	45µM*	-37%	-21	?	?	FEN1 inh-2=95*
O=C(CO)[C@@H](O)C(O)[C@@H](O)CO (some centres undefined)	·	·	·	14%[60.1 µM]	·	·	·
COc1ccc(/C(=N/OC(C)=O)c2nccc3cc(OC)c(OC)cc23)cc1OC	17%	69%	2%	-6%	-3	6%	·
Cc1ccc(N2C(=O)NC(=O)/C(=C\C=C\c3ccco3)C2=O)cc1C	?	10µM*	22µM*	25µM*	?	40µM*	60*
O=C(Nc1ccc(F)cc1F)c1cccn(Cc2ccccc2)c1=O	-19%	-26%	-6%	4%	14	-3%	·
C=CCN1C(=O)/C(=C/c2ccc(Br)s2)C(=O)NC1=S	?	18µM*	20µM*	79µM*	-94*	?	?
O=C1NC(=O)N(c2ccccc2)C(=O)/C1=C/C=C/c1ccco1	?	?	13µM*	40µM*	?	?	38*
O=c1[nH]c(=S)n(CCC2=CCCCC2)c(O)c1C=NCc1cccnc1	·	·	·	·	·	24%	·
Cc1cc(N2CCOCC2)ccc1/C=C1\C(=O)NC(=O)N(c2ccccc2)C1=O	5%	-20%	-7%	-5%	-26	-18%	·
CC(C)c1ccc(Cc2cn3cc(-c4cc5ccccc5oc4=O)nc3s2)cc1	12%	49%	-16%	5%	·	-1%	·
CCCCC/C=C\C/C=C\C/C=C\C/C=C\CCCC(N)=O	·	·	·	2%[19.4 µM]	·	·	·
CCOc1ccc(NC(=S)N2CCC(NC(=O)c3ccccc3C)CC2)cc1	3%	31%	-9%	3%	0	2%	·
COCOC1CCC2C3CCC4=CC(=O)CCC4=C3C=CC12C (centres undefined)	-12%	28µM*	?	?	-12	·	?
COc1cc(O)c(C(=O)O)c(-c2cc(O)c(O)cc2C)c1	?	?	10µM*	?	-23	20µM*	?
CC1OC(O[C@H]2C[C@@H](O)[C@]3(CO)[C@H]4[C@H](O)C[C@]5(C)[C@@H](C6=CC(=O)OC6)CC[C@]5(O)[C@@H]4CC[C@]3(O)C2)C(O)C(O)C1O (some centres undefined)	6%	3%	·	9%	·	·	·
